From PubChem BioAssay (NCI)
About 79,000 compounds went through this panel and 15% of them were active in at least one assay; those are over-represented in the sample as a whole. Active and inactive are the calls of the source. Cut-off read from the data, not from the text of the source: active = growth inhibition above about 70%; inactive = the rest.

Experiments:
[1] = NCI Yeast Anticancer Drug Screen. Data for the rad50 strain (AID 155);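 note: 0% = growth of vehicle-only cultures of the same strain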; conditions: S. cerevisiae rad50 strain growth inhibition; at 50.0 µM; active compounds read high
Procedure, shortened: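 Vehicle-treated cultures provide the reference for the growth inhibition reported for compound-exposed, repair-deficient yeast.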

[2] = NCI Yeast Anticancer Drug Screen. Data for the mec2-1 strain (AID 157); conditions: S. cerevisiae mec2-1 strain, at 50.0 µM, active compounds read high
Procedure, shortened: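 Test agents were screened against the mec2-1 yeast strain, with defined DNA repair or cell cycle alteration. Growth was scored as inhibition against vehicle-only controls.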

[3] = NCI Yeast Anticancer Drug Screen. Data for the sgs1 mgt1 strain (AID 161);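 note: 0% = growth of cultures given vehicle only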; conditions: S. cerevisiae sgs1 mgt1 strain, at 50.0 µM, active compounds read high
Procedure, shortened: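 Inhibition of yeast growth, normalised to vehicle-treated controls, is reported for a strain bearing genetic alterations in DNA damage repair.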

[4] = NCI Yeast Anticancer Drug Screen. Data for the cln2 rad14 strain (AID 165);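 note: 0% = growth equal to vehicle treated cultures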; conditions: S. cerevisiae cln2 rad14 strain, at 50.0 µM, active compounds read high
Procedure, shortened: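 Growth of compound-exposed yeast (cln2 rad14 genotype) measured and expressed as inhibition relative to vehicle.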

[5] = NCI Yeast Anticancer Drug Screen. Data for the bub3 strain (AID 167); conditions: S. cerevisiae bub3 mutant strain, at 50.0 µM, active compounds read high
Procedure, shortened: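 Mutant yeast screening strain plus compound; vehicle-treated cultures serve as the 0% inhibition reference.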

[6] = NCI Yeast Anticancer Drug Screen. Data for the mlh1 rad18 strain (AID 175); conditions: S. cerevisiae mlh1 rad18 strain growth inhibition; at 50.0 µM; active compounds read high
Procedure, shortened: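 In this whole-cell yeast screen, a strain with altered DNA damage repair is challenged with compound, and its growth is measured against matched vehicle-treated controls.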

Measured: growth inhibition

CC(=O)N1Cc2ncnc(N)c2C1
inactive: [1] -12.3% | [2] -8.9% | [3] -20.7% | [4] -10.6% | [5] -2.35% | [6] -10.4%

S=c1nn[nH]n1C1CCCCC1
inactive: [1] 8.05% | [2] -14.3% | [3] -1.8% | [4] 4.1% | [5] 0.85% | [6] 9.95%

N#CC(C#N)c1ccc(C(C#N)C#N)cc1
inactive: [1] -9.15% | [2] -6.75% | [3] 0.25% | [4] -16% | [5] -12.3% | [6] -1.55%

CC(C)C(O)(c1ccccc1)C(O)(c1ccccc1)C(C)C (configuration not stated)
active: [1] 99.5% | [2] 99.6% | [3] 99.5% | [4] 99% | [5] 99.5% | [6] 99.5%

CC12CCC3[C@@H](CC3(C)C)C(O)(CCC1=O)C2 (some centres not stated)
inactive: [1] -10.4% | [2] -9.35% | [3] -10.8% | [4] -23.9% | [5] -5.35% | [6] -57.1%

CC(CO)(CO)[N+](=O)[O-]
inactive: [1] 19.2% | [2] 9.65% | [3] -5.85% | [4] -46.5% | [5] 6.25% | [6] 19.9%

CC(=O)SCC(C)CCl (configuration not stated)
inactive: [1] -12.4% | [2] -47.6% | [3] -30.9% | [4] -3.15% | [5] -17.7% | [6] -25.4%

Nc1[nH][nH]c(=O)c1N=Nc1ccccc1
inactive: [1] -7.75% | [2] -8.95% | [3] -1.15% | [4] -6.6% | [5] 8.4% | [6] 5.15%

COC1(OC)N=C(N)C2(C#N)C(C)=C3NCN(C)N=C3C12C#N (configuration not stated)
inactive: [1] 8.15% | [2] 3.2% | [3] -44% | [4] -6.7% | [5] -33.8% | [6] -51%

Clc1cc(Br)c2c(Cl)ccnc2c1Br
inactive: [1] 35.6% | [2] -1.3% | [3] 7.5% | [4] -8.65% | [5] 0.85% | [6] 20%

CCOCC/C(C(=O)O)=C(\CC)C(=O)O
inactive: [1] 9.15% | [2] 2.55% | [3] 0% | [4] 8.7% | [5] -22.8% | [6] 9.05%

Cc1cc(N=Nc2ccc(N(C)C)cc2)ccn1
inactive: [1] 21.6% | [2] 7.2% | [3] 6.1% | [4] -52.8% | [5] 13.7% | [6] 0.9%

O=C1C(N=Cc2c(O)ccc3ccccc23)CON1C(c1ccccc1)(c1ccccc1)c1ccccc1 (configuration not stated)
inactive: [1] 55.5% | [2] 37.5% | [3] 28.9% | [4] 20.1% | [5] 3.55% | [6] 40.5%

COc1ccc(N=Cc2ccc(C#N)cc2)cc1
inactive: [1] 9.4% | [2] -25.2% | [3] -7.15% | [4] 7.95% | [5] -12.8% | [6] -4.9%

COC(=O)N/N=C/c1oc(-c2cccc([N+](=O)[O-])c2)c(-c2cccc([N+](=O)[O-])c2)c1[N+](=O)[O-]
inactive: [1] 19.4% | [2] 30.1% | [3] 16.5% | [4] 22.6% | [5] 21% | [6] 22.6%

C[N+]1(C)CCC(C(=O)c2ccccc2)CC1
inactive: [1] 1.15% | [2] 4.95% | [3] 5.6% | [4] -17.9% | [5] 17% | [6] 16.4%

Clc1ccc2nsnc2c1Cl
inactive: [1] -0.1% | [2] -1.25% | [3] -3.75% | [4] -19.4% | [5] 7.8% | [6] 8.1%

CC(=O)c1ccc(Cl)c(-n2cccc2)c1
inactive: [1] 4.2% | [2] -12.1% | [3] 13% | [4] 17.6% | [5] 17.8% | [6] -0.45%

CC1(C)CC(C)(C)[P+]1(C)c1ccccc1
inactive: [1] -0.35% | [2] 16.4% | [3] 12.8% | [4] -3.45% | [5] 15.6% | [6] 10.1%

Cc1n[n+](Cc2ccccc2)c2sc(N)nn12
inactive: [1] 2.85% | [2] 6.25% | [3] -41.6% | [4] 20% | [5] 26.9% | [6] -26.1%

COc1ccc(OC)c2c(C(C)=O)cccc12
inactive: [1] -35% | [2] -42.1% | [3] -4.2% | [4] -12.8% | [5] -17.2% | [6] -21.7%

Cc1c(Cl)ccc2c1NC(=O)C2(O)CC(=O)c1ccc(Cl)cc1Cl (configuration not stated)
inactive: [1] 34.4% | [2] 18.7% | [3] 0.1% | [4] -13.5% | [5] 10.9% | [6] 23.4%

BrC1(Br)C2CC/C=C/CCCCC21 (configuration not stated)
inactive: [1] -10.1% | [2] 13.9% | [3] 20.9% | [4] -1.85% | [5] -3.05% | [6] -27.1%

CCN(CC)CC(O)c1cccc2cccnc12 (configuration not stated)
inactive: [1] 67.7% | [2] -11.4% | [3] 17.4% | [4] 8.8% | [5] 5.2% | [6] 30.2%

Cc1ccc(C)c(NC(=O)Oc2ccc(Cl)cc2Cc2ccccc2)c1
inactive: [1] 5.35% | [2] -3.5% | [3] 0.05% | [4] 11.8% | [5] 8.2% | [6] 7.1%

CC1C(=O)N(c2ccccc2)C1c1ccccc1 (configuration not stated)
inactive: [1] -18.6% | [2] -31.3% | [3] -11.9% | [4] -24.6% | [5] 2.95% | [6] -19.6%

CCCCCCCCCCCCCCCCOc1ccc(-c2cc(=O)n(C)n2C)cc1
inactive: [1] 6% | [2] -18.6% | [3] -19.1% | [4] -8.45% | [5] -2.9% | [6] -4.05%

O=P(O)(O)OC1C(OP(=O)(O)O)C(OP(=O)(O)O)C(OP(=O)(O)O)C(OP(=O)(O)O)C1OP(=O)(O)O.[Cu+2] (configuration not stated)
inactive: [1] -18.1% | [2] -18.8% | [3] -14.7% | [4] -10.9% | [5] -9% | [6] -19.4%

CCCCCC(C)(O)CCC (configuration not stated)
inactive: [1] -5.9% | [2] -6.65% | [3] 3.65% | [4] -3.45% | [5] 6.9% | [6] -3.55%

O=c1c2ccccc2[nH]c2c(O)c3c(=O)c4ccccc4[nH]c3cc12
inactive: [1] -8.6% | [2] -2.05% | [3] 3.9% | [4] -4.4% | [5] 3.15% | [6] 4.05%

NC(=O)C(Cc1ccccc1)NC(=O)C1CCCN1 (configuration not stated)
inactive: [1] 4.2% | [2] 1.35% | [3] 2.5% | [4] -33.9% | [5] -6.1% | [6] 24.6%

Cc1cc(-c2ccc(N=Nc3c(C)nn(-c4ccc(S(=O)(=O)O)cc4)c3O)c(C)c2)ccc1N=Nc1ccc(O)c(C(=O)O)c1
inactive: [1] 26% | [2] 12.4% | [3] 26.2% | [4] 20.9% | [5] 18.6% | [6] 21%

Cc1ccc(S(=O)OC2C3CC4CC(C3)CC2C4)cc1 (configuration not stated)
inactive: [1] 6.65% | [2] 10.3% | [3] 0.2% | [4] 30.8% | [5] 1.25% | [6] 0.75%

CCC(=O)NN(C(C)=O)c1ccccc1
inactive: [1] 10.3% | [2] -21.4% | [3] 6.4% | [4] -16.2% | [5] 8.8% | [6] 18.9%

CCn1c(C)nc2c(N)cccc2c1=O
inactive: [1] 24.4% | [2] -4.75% | [3] -7.9% | [4] -6.6% | [5] -11% | [6] 2.75%

CCOC(=O)c1c(C(=O)Nc2ccccc2)c(-c2ccccc2)n(NC(=O)c2cccc(Cl)c2)c1C
inactive: [1] 18.1% | [2] 10.3% | [3] 3.9% | [4] 7.2% | [5] -4.85% | [6] 21.5%

CCOC(=O)C(/C=N\c1[nH]ncc1C#N)=C(/C(=O)OCC)c1ccc(O)cc1
inactive: [1] 4.55% | [2] 5.9% | [3] -13.7% | [4] -21.2% | [5] -3% | [6] 15.4%

CC(=O)Nc1ccc(/C=C/c2ccc(N=C=S)c(S(=O)(=O)O)c2)c(S(=O)(=O)O)c1
inactive: [1] 9.5% | [2] -4.4% | [3] -19% | [4] 10.1% | [5] 1.4% | [6] -13.5%

CCCOC(=O)c1cc(O)ccc1O
inactive: [1] 1.15% | [2] -0.45% | [3] 14.9% | [4] -17.6% | [5] -2.55% | [6] -1.7%

COc1ccc(C2OC(=O)C(=O)C2=O)cc1OC (configuration not stated)
inactive: [1] -25.9% | [2] -25.4% | [3] -8.45% | [4] -17.4% | [5] 8.7% | [6] -8.65%

CCCCCCCCCCCC(=O)N/N=C/c1ccccc1OC
inactive: [1] -0.65% | [2] 7.25% | [3] -10.3% | [4] -18.8% | [5] 4% | [6] 12.6%

Cc1cc(Cl)nc(Nc2ccccc2)n1
inactive: [1] 13.1% | [2] -2.5% | [3] 3.8% | [4] -1.8% | [5] 9.25% | [6] 13.7%
